Here are results for 9 molecules from PubChem BioAssay (NCI).

Holding throughout (experiment): NCI-60 one-dose screen, 48 h (100 = growth as untreated, 0 = no growth, -100 = all killed)
Settings in all cases: 10 µM unless noted

For test [1], the system named is SR leukemia.
Test [2] has as its system RPMI-8226 leukemia.
For test [3], the system named is OVCAR-8 ovarian.
Test [4] deals with OVCAR-5 ovarian.
Test [5] relates to SK-OV-3 ovarian.
In test [6] the test system is IGROV1 ovarian.
Test [7] concerns OVCAR-3 ovarian.
The subject of test [8] is NCI/ADR-RES ovarian.
The test system of test [9] is T-47D breast.
Test [10] relates to BT-549 breast.
In test [11] the test system is MDA-MB-435 melanoma.
In test [12] the test system is SW-620 colon.
Test [13] relates to MCF7 breast.
Test [14] concerns HCT-116 colon.
Test [15] has as its system HCC-2998 colon.
For test [16], the system named is KM12 colon.
Test [17] relates to OVCAR-4 ovarian.
Test [18] has as its system HS 578T breast.

Compounds without any hit were thinned out: in the full panel of roughly 83,000, 20% have a hit.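 In brief: 96-well plates, 48 h treatment, single concentration, percent growth endpoint.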 A number with no mark means an inactive call. The source made the active and inactive calls. How the source made its calls: active means growth percent below 10; inactive means the rest.

For the molecule `CC1Cc2cc(F)ccc2-n2cccc21` (configuration not stated), the growth is 114% in [1]; 111% in [2]; 99.5% in [3]; 95% in [4]; 101% in test [5]; 92% in test [6]. The growth in test [7] is 109%; in test [8], 107%; in test [9] it was 102%; in [10] it was 111%; in [11] it was 96.9%; in test [12], 96.1%. For the same molecule, the growth in test [13] is 107%; in test [14], 114%; in test [15] it was 106%; in [16], 110%.
Turning to `CC(=O)Nc1ccc(CC#N)cc1Br`, the growth in test [1] was 112%; in test [2], 109%; in test [3] it was 110%; in [17], 98.2%; in test [5], 104%; in test [6], 110%. Further, the growth in [7] was 108%; in test [18], 89.9%; in test [8], 116%; in test [9], 94.4%; in [10] it was 109%; in test [11], 104%. Besides, the growth in [12] is 99.3%; in test [13], 96.7%; in test [14] it was 96.8%; in test [15], 96.7%; in test [16], 107%.
For the molecule `COC(=O)C(C)[C@H]1CC[C@@H]2[C@]1(C)CC=C1[C@]23C=C[C@]2(C[C@@H](OC(C)=O)CC[C@]12C)C(C(=O)OC)C3C(=O)OC` (some centres not stated), the growth in test [1] was 55.8%; in [2] it was 60.8%; in test [3] it was 95.7%; in test [17], 85.7%; in test [5], 111%; in test [6], 98.2%. The growth in test [7] is 86.4%; in test [18], 102%; in [8], 94.3%; in [9], 78.2%; in [10] it was 101%; in [11], 95.1%. Further, the growth in [12] was 102%; in [13], 83.9%; in [14] it was 63.7%; in test [15] it was 91.4%; in test [16], 92.5%.
Consider `O=c1[nH]c2cc(O)ccc2n2cc3c(F)cccc3c12`, for which the growth in [1] is 9.4% (active); in test [2] it was 46.2%; in [3], 24.6%; in test [4], 43.8%; in test [5], -4.03% (active); in [6], 16.9%. Besides, the growth in test [7] was 30.3%; in [18] it was -26.1% (active); in test [8], 17.2%; in [9], 39.1%; in [11], -12.2% (active); in [12], 18.7%. Besides, the growth was -3.3% (active) in test [13], 19.9% in test [14] and 34.7% in test [16].
As for `O=C1/C(=C/c2ccc(Cl)cc2)CCC/C1=C\c1ccc(Cl)cc1`, the growth in test [1] was 48.7%; in test [2], -0.252% (active); in test [3], 68.9%; in [4], 96.7%; in test [5] it was 88%; in [7], 55.8%. The growth was 87.2% in test [8]; 79.6% in test [9]; 97% in test [10]; 15.9% in test [11]; 17.3% in test [13]; -42.6% (active) in test [14]. The growth in test [15] was 28.6%; in [16], 18.7%.
On to `CCCCCCNC(=O)Oc1ccc(/C(=C(/C)Cc2ccc(OC)cc2)c2ccc(OCCN(C)C)cc2)cc1`, for which the growth in test [1] is -22.5% (active); in test [2], 28.8%; in [3], 69.9%; in test [17], 76.8%; in test [5], 83.4%; in test [6], 74.4%. The growth is 81.3% in test [7]; 45.9% in test [18]; 78.3% in [8]; 25.8% in test [9]; 88.1% in test [10]; 67.8% in test [11]. In addition, the growth in test [12] is 35.4%; in [13], 20.4%; in test [14] it was 26.7%; in test [15], 52.4%; in test [16], 56.3%.
As for `Cc1c([C@H](C(Cl)Cl)[C@H](O)[C@H]2C[C@H](C)C(=O)O2)ccc2c1C(=O)[C@H]1[C@H]2C[C@@H](Br)[C@@]23O[C@@H](CO[C@H]2O)CC13C` (some centres not stated), the growth in [1] was 11.9%; in test [2], 26.7%; in test [3], 5.88% (active); in [4], 55.6%; in test [17], 38.6%; in test [6], 36.5%. Further, the growth in test [7] was -56.5% (active); in [18], -23.2% (active); in test [8], 30.8%; in test [10], 37.6%; in test [11], -40% (active); in test [12], 14.6%. In addition, the values for the growth in test [14], in test [15] and in [16] were 15.1%, 8.99% (active) and 2.99% (active), respectively.
On to `COc1ccc(Cn2cc3c(c2-c2ccccc2)CCc2cnoc2-3)cc1OC`, for which the growth in test [1] is 18.4%; in test [2] it was 22.6%; in [3], 38.9%; in test [17] it was 41.5%; in test [5], 8.39% (active); in test [6], 37.7%. In addition, the growth was 13.8% in test [7]; 5.72% (active) in test [18]; 6.32% (active) in test [8]; 28.3% in [9]; 45.8% in test [10]; -33.9% (active) in test [11]. Further, the growth in test [12] is 25.2%; in [13], 11.4%; in [14], 22.8%; in test [15], 37.4%; in [16], 29.2%.
With `COc1cc2cn3c4ccc(O)cc4[nH]c(=O)c3c2cc1OC`, the growth in test [1] was -17.5% (active); in [2] it was -2.13% (active); in test [3], 0.127% (active); in test [4], 30%; in [6] it was -3.23% (active); in test [7], -13.9% (active). In addition, the growth in test [18] was -11.2% (active); in test [8], 24.7%; in test [11], 9.28% (active); in test [12], 16.8%; in test [13], -77.9% (active); in test [14] it was -100% (active). The results for the growth in test [15] and in [16] were 13.1% and -2.22% (active), respectively.
